In the supplement of paper PMC10981050:
Where “and” joins values, the source holds several entries; their conditions need not be identical. Identical values can stand only once. Counter-ions that a name gives are not always drawn.

What was measured:
Assay in all cases: cell viability relative to vehicle control; higher = less cytotoxic
Conditions in all cases: 10 µM
K562 = tested on: K562
Procedure, shortened: (§1)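 CRISPR-edited SRSF2 P95 mutant and isogenic wild-type clones of four leukaemia lines were screened against Selleck bioactive, kinase and epigenetic probe libraries, with identity-inconsistent compounds removed. Compounds were acoustically dispensed into 384-well plates at a single 10 µM dose, with 2000 cells in 50 µL medium per well. After 48 h, supernatant was removed and CellTiter-Glo luminescence was read. Viability was expressed as percent of the on-plate DMSO vehicle control, analysed in Genedata Screener.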

MARIMO = tested on: MARIMO
Procedure, shortened: as §1

MOLM14 = tested on: MOLM14
Procedure, shortened: as §1

OCI-AML2 = tested on: OCI-AML2
Procedure, shortened: as §1

SMILES | cell viability (K562; SRSF2 genotype: SRSF2 P95H/wt) | cell viability (K562; SRSF2 genotype: SRSF2 wt/wt) [%] | cell viability (MARIMO; SRSF2 genotype: SRSF2 P95H/wt) [%] | cell viability (MARIMO; SRSF2 genotype: SRSF2 wt/wt) [%] | cell viability (MOLM14; SRSF2 genotype: SRSF2 P95H/wt) [%] | cell viability (MOLM14; SRSF2 genotype: SRSF2 wt/wt) [%] | cell viability (OCI-AML2; SRSF2 genotype: P95H/wt) [%] | cell viability (OCI-AML2; SRSF2 genotype: wt/wt) [%]
C=CCn1c(=O)c2cnc(Nc3ccc(N4CCN(C)CC4)cc3)nc2n1-c1cccc(C(C)(C)O)n1 | 8.01% and 13.9% | 10.5 | 11.7 | 6.8 | 11.6 | 4.1 | 9.17 | 8.01
NN1CC(=O)NC1=O [1-Aminohydantoin Hydrochloride] | 103% | 97.1 | 99.8 | 106 | 97.1 | 101 | 89.2 | 106
C[C@H](NCc1ccc(OCc2cccc(F)c2)cc1)C(N)=O | 102% | 99.9 | 105 | 102 | 98.2 | 98.2 | 115 | 106
Cc1cc(-c2cc(C)c(NCCCS(=O)(=O)O)c(C)c2)cc(C)c1N | 106% and 93.5% | 105 | 96.3 | 111 | 100 | 108 | 99.9 | 99
COc1cc2c(cc1OC)[C@H]1[C@@H](C)c3ccc(OC)c(OC)c3CN1CC2 [Corydaline] | 84.4% and 88.8% | 86.6 | 83.2 | 82 | 89.4 | 90.9 | 73.8 | 79.1
OC[C@@H](O)[C@@H](O)[C@H](O)[C@@H](O)CO [Sorbitol (Glucitol)] | 101% and 105% | 102 | 103 | 102 | 97.3 | 104 | 101 | 100
CNc1nc(Nc2cnn(C3CCN(C4COC4)CC3F)c2Cl)ncc1C(F)(F)F (stereo not drawn) | 89.6% and 89% | 91.7 | 76.2 | 80.1 | 38.2 | 36.4 | 46.3 | 47.6
CC(=O)OCOC(=O)CN(CC(=O)OCOC(C)=O)c1ccccc1OCCOc1ccccc1N(CC(=O)OCOC(C)=O)CC(=O)OCOC(C)=O | 18.9% and 10.1% | 6.38 | 1.03 | 0.7 | 0.2 | 0.25 | 2.33 | 4.73
COc1ccc(-c2cc(=O)c3c(OC)c(OC)c(OC)c(OC)c3o2)cc1 [Tangeretin (Tangeritin)] | 95.5% and 98.4% | 103 | 91.7 | 90.8 | 96 | 102 | 82.9 | 88.1
CCC[C@H](NC(=O)[C@@H]1[C@H]2CCC[C@H]2CN1C(=O)[C@@H](NC(=O)[C@@H](NC(=O)c1cnccn1)C1CCCCC1)C(C)(C)C)C(=O)C(=O)NC1CC1 [Telaprevir (VX-950)] | 87.5% and 92% | 80.2 | 68.6 | 86.1 | 89.5 | 99.2 | 85.9 | 98.7
CO/N=C(\C(=O)N[C@@H]1C(=O)N2C(C(=O)[O-])=C(C[n+]3cccc4c3CCCC4)CS[C@H]12)c1csc(N)n1 [Cefquinome sulfate] | 103% and 99.9% | 91 | 87.5 | 100 | 86.3 | 95.5 | 93.9 | 91.6
